In the library only some 4.6% were active in any assay of this set; here they are far more common.
D1 antag: antagonists of human D1 dopamine receptor | P21728 | actives 3.2% (n = 360,000) | HEK293 TREx D1 cells, calcium flux, dopamine EC80; active compounds read low | activity change, negative = inhibition, % at 10 µM; in the data active = activity change below about -30%
Target sequence (P21728 whole entry, looked up): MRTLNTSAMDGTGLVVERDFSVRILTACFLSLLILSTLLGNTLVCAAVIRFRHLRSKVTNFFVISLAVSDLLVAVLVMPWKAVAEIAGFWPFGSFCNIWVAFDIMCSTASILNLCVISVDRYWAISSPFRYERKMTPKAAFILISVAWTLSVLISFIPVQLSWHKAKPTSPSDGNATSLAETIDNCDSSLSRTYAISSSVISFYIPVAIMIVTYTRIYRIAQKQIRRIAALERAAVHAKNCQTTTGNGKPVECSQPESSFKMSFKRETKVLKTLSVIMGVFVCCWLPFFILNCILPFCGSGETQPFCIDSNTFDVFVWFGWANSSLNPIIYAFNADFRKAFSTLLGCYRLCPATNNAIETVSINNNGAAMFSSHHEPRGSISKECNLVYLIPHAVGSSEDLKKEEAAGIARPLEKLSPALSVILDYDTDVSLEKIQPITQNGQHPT
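Tetracycline-induced HEK293 Trex D1 cells, force-coupled to calcium, dye-loaded; compounds added and read 180 s, then EC80 dopamine added and calcium flux tracked kinetically another 180 s.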
TRHR enhancer: allosteric enhancers of human TRH receptor; P34981; TRHR cells, fluo-8 calcium fluorescence, EC20 TRH enhancement; enhancement, % at 2 µM; actives 0.66% (n = 360,000); AID 493056; in the data active = enhancement above about 30%
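TRHR-expressing cells loaded with fluo-8 calcium dye were read kinetically (ex 480/em 530) during compound addition, then stimulated with an EC20 of TRH (10 nM final). Enhancement of the Gq-mediated intracellular calcium response was scored.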
TRHR agonist: agonists of human TRH receptor; TRHR cells, calcium flux fluo-8, FDSS agonist mode; actives 0.18% (n = 360,000); activation, % at 2 µM; P34981
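Steps: seed TRHR cells overnight; add fluo-8 no-wash Ca dye, RT 30 min–1.5 h; record 10 s baseline; pin-transfer compounds; monitor fluorescence 1 cycle/s for the agonist window. Calcium increases flag candidate agonists.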
D1 agonist: activates the human D1 dopamine receptor; HEK293 T-REx D1 cells, calcium flux, agonist mode; activation, % at 2 µM; actives 1% (n = 360,000); AID 504660
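Inducible HEK293 T-REx D1 cells, force-coupled to calcium signalling, were plated at 4000 cells/well with tetracycline and held overnight at 30 C. After no-wash calcium dye loading, compound-evoked calcium rise over 180 s flagged agonists.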
D1 potentiator: human D1 dopamine receptor positive modulation. HEK293 TREx D1 cells, calcium flux, dopamine EC20 potentiation. actives 0.036% (n = 360,000). potentiation, % at 10 µM. AID 504651. P21728; in the data active = potentiation above about 30%
Large screens that a line does not name were inactive; ! = not active in a repeat. Cut-off read from the data, not from the text of the source, unless noted: active = activation above about 30%; inactive = the rest.

CC1=C(C(=O)Nc2ccc(C)cc2C)C(c2ccc(Cl)cc2)n2nc(C(=O)OC(C)C)nc2N1 (stereo unspecified)	none
CCn1c(=O)c2sccc2n2c(CCC(=O)Nc3cc(C)cc(C)c3)nnc12	none
C=CCc1ccccc1OCCNCc1ccccc1	D1 antag -50.3
N#C/C(=N\Nc1cccc(Cl)c1)C(=O)c1ccccc1	none
CN(C)CCCN(C(=O)c1ccc(C(=O)c2ccccc2)cc1)c1nc2cc3c(cc2s1)OCO3	D1 agonist 62.2
COC(=O)c1ccc(NC(=O)C(=O)NCCc2sc3nc(-c4ccc(OC)cc4)nn3c2C)cc1	none (no result: D1 antag)
COc1ccc(CCNCc2ccc(OCc3ccc(Cl)nc3)c(OC)c2)cc1OC	D1 agonist 59.3
COC(=O)c1cc(NC(=O)CSc2ncn[nH]2)ccc1Cl	D1 antag -44.0
Cc1cc(C)c([N+](=O)[O-])cc1NC(=O)CCSc1ccccc1Cl	D1 antag -35
c1cncc(CSc2ccc(-c3ccc4c(c3)OCO4)nn2)c1	D1 antag -39.1
Cc1ccc(-n2c(=S)[nH]c3nc4c(cc3c2=O)COC(C)(C)C4)cc1	D1 antag -48
O=S(=O)(NCCCCNS(=O)(=O)c1c(F)cccc1F)c1ccc2c(c1)OCCO2	D1 antag -41!
COc1cc(CCC(C)NCc2ccccc2)ccc1O (stereo unspecified)	none
COc1cc(/C=C/C(=O)OCC(=O)Nc2ccc([N+](=O)[O-])cc2)ccc1O	D1 agonist 31
CCN(CC)S(=O)(=O)c1ccc(NC(=O)c2ccccc2N(C)S(C)(=O)=O)cc1	none
COc1cc(NC(=O)c2cccc3c2C(=O)N(C2CCCCC2)C3)cc(OC)c1OC	D1 antag -77.6!
Cc1nc(Nc2ccccc2)sc1C(=O)c1ccccc1	D1 antag -33
CC(C)(C)OC(=O)n1cc(/C=N/NC(=O)c2ccco2)c2ccccc21	TRHR enhancer 30.9
COc1ccc(-c2noc(-c3ccc(NCc4ccco4)c([N+](=O)[O-])c3)n2)cc1	D1 antag -32
CC(Sc1nccn1C)C(=O)Nc1ccc(C(N)=O)cc1 (stereo unspecified)	TRHR enhancer 31
O=C(NC(=S)NCCC1=CCCCC1)c1cncc(Br)c1	D1 antag -31.8
Cc1nc2ccc(NC(=O)c3sccc3C)cc2s1	D1 antag -38.9
CCOc1ccc(-c2cc3nc(C4CCN(C(=O)OC(C)(C)C)CC4)c(C(=O)Nc4ccc(C)cc4C)cn3n2)cc1	none
Cc1c(-c2ccc(F)cc2)nc(N)c(C#N)c1-c1ccco1	D1 antag -32.9
COc1ccc(NS(=O)(=O)c2ccc3[nH]c4c(c3c2)CCCCC4)cc1	none
CCCc1nc2ccccc2c(C(=O)OCC(=O)Nc2cccc(S(=O)(=O)N3CCOCC3)c2)c1CC	D1 antag -34
COc1ccc(CCC(=O)NCc2ccc3c(c2)CCN3C(=O)c2ccc(Cl)cc2)cc1	D1 antag -35
CCc1c(C)nc2nc(SCc3ccccc3Cl)[nH]n2c1=O	D1 antag -43
CC(=O)Nc1ccc(S(=O)(=O)Nc2ccccc2N2CCOCC2)cc1Cl	none
Cc1ccc(-c2nnn(CC(=O)NC3CCN(Cc4ccccc4)CC3)n2)cc1	D1 agonist 31
CCOC(=O)CC(/C(C)=N\O)c1ccccc1 (stereo unspecified)	D1 antag -75
COc1ccc(NCC(O)Cn2cnc3c2c(=O)n(C)c(=O)n3C)cc1 (stereo unspecified)	none
CCOc1cc(CNC(=O)c2ccc3c(c2)N(C)C(=O)C2CCCCN32)cc(OCC)c1OCC (stereo unspecified)	none
Cc1cc(Cl)ccc1OCCCC(=O)NC1CCN(C)CC1	D1 antag -41.9
CCCCn1c(O)c(/C=C/C=C/C=Nc2ccccc2)sc1=S	D1 antag -31
CCS(=O)(=O)NCCc1csc2nc(-c3ccc(C)cc3)nn12	none (no result: D1 antag)
CCOC(=O)C1CCN(C(=O)c2nn(-c3ccc(OC)c(Cl)c3)c(=O)c3c2c2ccccc2n3C)CC1	none
CCN(C(=O)COc1ccc(F)cc1Br)c1c(N)n(Cc2ccccc2)c(=O)[nH]c1=O	D1 antag -40.5
Cc1cc(Cl)ccc1OCCCC(=O)NNC(=O)c1ccccc1O	none
CC(C)c1ccccc1NC(=O)CSc1nnc(COc2ccccc2)o1	none
CCN1CCN(c2ccc(N=Cc3ccccc3O)cc2)CC1	none
Oc1ccccc1Nc1nc(NCc2ccco2)c2ccccc2n1	none
O=c1c(=O)n(-c2ccccc2)ccn1Cc1c(F)cccc1Cl	none
Cc1cc(C)nc(N/N=C/C2=C(N3CCOCC3)C(=C\c3ccc(Cl)cc3)/CC2)n1	none
Cc1cc(C)nc(N2CCC(C(=O)O)CC2)n1	D1 antag -32
Cc1ccc(C(=O)OC(C(=O)O)C(OC(=O)c2ccc(C)cc2)C(=O)O)cc1 (stereo unspecified)	none
Cc1cc(C)c(N)c(C(=O)O)c1	TRHR enhancer 38
CCc1ccc(NC(=O)c2cc3sc(Cl)cc3n2C)cc1	D1 antag -42.7
Cc1ccc(OCCn2cnc3c2c(=O)n(C)c(=O)n3C)cc1	D1 antag -31.7
CC(C)Cc1ccc(S(=O)(=O)Nc2cc3c(cc2N2CCOCC2)n(C)c(=O)c(=O)n3C)cc1	none
O=[N+]([O-])c1ccc2[nH]ncc2c1	D1 antag -44
COCCCNC(=O)C1CCC(CNS(=O)(=O)c2ccc(Cl)cc2)CC1 (stereo unspecified)	none
O=C(NNC(=O)c1ccc(Cl)cc1Cl)Nc1ccccc1	D1 antag -37.8
O=C(CCn1cnc2onc(-c3ccc(F)cc3)c2c1=O)Nc1ccc(F)c(Cl)c1	none
COc1ccc(N(CC(=O)NCc2ccco2)S(C)(=O)=O)cc1Cl	D1 antag -67.6
CCCN(CCC)Cc1c(C(=O)N/N=C/c2cccs2)nnn1-c1nonc1N	none
O=[N+]([O-])c1cccc(P(=O)(O)c2cccc([N+](=O)[O-])c2)c1	TRHR enhancer 31
CCOC(=O)c1ccc(CN(Cc2ccc(C)cc2)S(=O)(=O)c2ccc(F)c(C(=O)Nc3ccc(C)c(F)c3)c2)cc1	D1 antag -46
CC(C)Oc1ccc(CNC(=O)Cn2c(=O)c3cccn3c3cccnc32)cc1	D1 antag -81
CN(C)Cc1ccccc1Sc1ccc(O)cc1O	TRHR enhancer 30
NC(=O)CC(NC(=O)Cc1ccc(Br)cc1)c1ccc(NCCN2CCCCC2)c([N+](=O)[O-])c1 (stereo unspecified)	D1 antag -45
CCOC(=O)N1CCN(C(=O)CSc2ccc(C(F)(F)F)cc2[N+](=O)[O-])CC1	none
COc1ccc(-c2cn3nc(SCC(=O)Nc4cccc(C)c4C)ccc3n2)cc1	none
CCc1cc2c(-c3ccccc3)cc(=O)oc2cc1OCC(=O)NCC1CCC(C(=O)O)CC1 (stereo unspecified)	none
COc1ccc(Cn2c(SCc3ccc(C(=O)NC4CCCCC4)cc3)nc3ccncc32)cc1	none
O=C1NC(=Nc2ccccc2Cl)SC1(CO)CO	none

High-throughput results (PubChem)
